SARS PLpro yeast-1 = SARS-CoV PLP inhibition in yeast; S. cerevisiae expressing SARS-CoV PLpro, growth rescue; 330,000 compounds, 0.19% hits; Potency, µM (titrated, usually from 32.9 µM), without a hit: at the highest dose activity, positive = growth rescue, hits mostly activators; calls by dose curve; further: potency means the concentration at half of the fitted maximal effect; 0% is about no effect; nearly all actives have a fitted effect of over 55% in size
Pf growth 48h = inhibits P. falciparum growth in the first generation, 48 h. 310,000 compounds, 5.9% hits. P. falciparum luciferase growth in erythrocytes, 48 h. Potency, µM (top dose mostly 28.7 µM), for the others: at the highest dose activity change, negative = inhibition, hits mostly inhibitors; further: potency means the concentration at half of the fitted maximal effect; on the % scale 0 is the no-effect control and ±100 the full control effect
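Read-out is firefly luciferase luminescence from an integrated reporter in P. falciparum, so falling signal marks reduced parasite growth. Infected erythrocytes were at 2% hematocrit and 0.1% parasitemia (final) in Albumax-supplemented RPMI 1640.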
Shiga inhibitor = Shiga toxin inhibition. Vero cells, Shiga toxin protein synthesis inhibition reporter. inhibition, % at 38.7 µM. 290,000 compounds, 9.2% hits; in the data active means inhibition mostly above about 28%, no sharp cut-off; inactive means mostly below about 43%; further: 0% is about no effect
Pf growth 96h = P. falciparum growth inhibition at 96 hours | AID 504834 | 320,000 compounds, 6.9% hits | Potency, µM (series often up to 28.7 µM), inactives show top-dose activity change, negative = inhibition, most hits filed as inhibitors | P. falciparum luciferase reporter growth, 96 h; further: potency means the concentration at half of the fitted maximal effect; on the % scale 0 is the no-effect control and ±100 the full control effect
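P. falciparum expressing integrated firefly luciferase grown in erythrocytes (2% hematocrit, 0.05% parasitemia final) with compounds for 96 hours at 37 C, 5% CO2. Growth inhibition read as loss of luminescence after adding luciferase detection reagent.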
CHX counter = affects cycloheximide protein synthesis inhibition readout, counter-screen; 300,000 compounds, 12% hits; max response, %; cell reporter, cycloheximide protein synthesis inhibition counterscreen; AID 2314; in the data active means max response mostly above about 13%, no sharp cut-off; inactive means mostly below about 14%; further: read at 38.3 µM for the half of the compounds with a filed dose; 0% is about no effect
NS1 inh = blocks influenza NS1 protein function; Potency, µM (titrated, usually from 46.1 µM), for the others: at the top dose activity, positive = more growth; 270,000 compounds, 0.4% hits; calls by dose curve; further: potency means the concentration at half of the fitted maximal effect; actives are rising curves; nearly all actives have a fitted effect of over 50% in size
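Read-out: OD600 growth recovery of NS1-expressing budding yeast. Cells grown overnight at 30C in -URA glucose medium, washed, resuspended and diluted 1:100 in 2% galactose assay medium, pH 6.0. Same strain lacking NS1 served as positive control.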
SARS PLpro yeast-2 = Rescues yeast growth by inhibiting SARS-CoV PLpro; calls only; 1,000 compounds, 19% hits; shares compounds with SARS PLpro yeast-1; yeast expressing SARS-CoV PLpro, growth phenotype rescue; call rule not given here
Active calls of the source: *; i = inactive; ? = inconclusive; . = not tested or not shown; + = active, no number; [ ] = remark or other dose. Compounds with a hit are over-represented: about 21% of the library has one in this group of screens. Unless noted, the call rests on the fitted dose curve; in most records, active means well fitted inhibition curve with a large enough effect; inconclusive means small, poorly fitted or top-dose-only effect, or another doubt; inactive means no such curve, though single readings can be large or run the other way.

SMILES | SARS PLpro yeast-1 | Pf growth 48h | Shiga inhibitor | Pf growth 96h | CHX counter | NS1 inh | SARS PLpro yeast-2
O=C(NCC1CCCN(Cc2ccc3nonc3c2)C1)c1ccc(F)cc1 (stereo not drawn) | -2% | -14% | -13 | -21% | -1 | 4% | .
O=C(N/N=C/c1cc([N+](=O)[O-])cc([N+](=O)[O-])c1O)/C(=C\c1cccs1)NC(=O)c1ccccc1 | ? | 7% | -7 | 29% | 0 | 7% | +
CCC(=O)NC(c1ccccc1OC)c1ccc2cccnc2c1O (stereo not drawn) | ? | 4.1µM* | 19 | -4% | 9 | -10% | +
O=C(NNC(=O)c1cc(Cl)ccc1O)c1cccc(S(=O)(=O)N2CCOCC2)c1 | ? | ? | . | -8% | . | . | +
Cc1ccc(C(=O)Nc2nc(-c3ccccc3)c(-c3ccccc3)o2)cc1 | 10µM* | -13% | 23 | ? | -1 | -14% | +
Cc1sc2nc(CN(C(=O)NC3CCCCC3)C3CCCC3)[nH]c(=O)c2c1C | 3.5µM* | ? | -9 | -21% | 5 | -12% | ?
CCCCC(=O)Nc1cccc(NC(=S)NC(C)=O)c1 | 10% | -8% | -12 | -94% | -8 | 1% | .
S=c1[nH]nc(-c2cc(-c3ccccc3)n[nH]2)n1/N=C/c1ccc(Br)s1 | 1% | -3% | 9 | -22% | -1 | 9% | .
CCCCC(=O)NC(c1ccccc1)c1ccc2cccnc2c1O (stereo not drawn) | 4.5µM* | ? | -6 | ? | -1 | 2% | i
CC(C)(C)N(Cc1ccccc1)C(=O)COC(=O)C1CCCCC1 | 3.2µM* | . | . | . | . | . | i
OC1(c2cccc(C(F)(F)F)c2)CCN(Cc2nnnn2CCc2ccccc2)CC1 | ? | ? | -5 | 31% | 1 | -11% | i
COCCNC(=O)c1cc2cc(Br)cc(OC)c2oc1=O | -1% | 12% | 16 | ? | -2 | -3% | .
O=C(CCl)Nc1ccc(Oc2cnc3ccccc3n2)cc1 | 10µM* | 1.7µM* | 46 | 0.74µM* | 30* | ? | +
CS(=O)(=O)N1CCC(C(=O)NCc2ccc(Cl)cc2Cl)CC1 | 1% | -3% | -14 | -9% | 6 | . | .
COc1ccc(-c2noc(COc3ccc4c(c3)OCO4)n2)cc1 | 3% | 13% | 7 | -31% | -4 | 6% | .
CCC(=O)NC(c1cccs1)c1cc([N+](=O)[O-])c2cccnc2c1O (stereo not drawn) | ? | ? | -11 | 23% | -3 | -23% | i
CCOc1ccc(NC(=O)CC2S/C(=N/N=C3CCCCCC3)NC2=O)cc1 (stereo not drawn) | ? | ? | 1 | ? | -2 | 0% | i
O=C(COc1ccccc1Cc1ccccc1)NCCCN1CCOCC1 | 0% | -22% | -3 | -7% | -4 | -2% | .
COC(=O)Nc1ccccc1C(=O)N1CCC(O)(c2ccc(Cl)cc2)CC1 | ? | -24% | -2 | -27% | -1 | -16% | i
CC(=O)c1cnc2nc(SCc3ccc(Cl)cc3)nn2c1C | -9% | -22% | 10 | -12% | 11 | -34% | .
COc1ccc(CNC(=O)C[C@H]2C[C@H](C(=O)N3CCOCC3)[C@@]3(CCC4CCCC4)c4[nH]c5cc(CCC(=O)N(C)C)ccc5c4CCN3C2=O)cc1OC | ? | . | . | . | . | . | i
CN1CCN(Cc2cc(Cl)c3cccnc3c2OC(=O)c2cccs2)CC1 | 11µM* | ? | -8 | ? | -6 | -3% | i
CCCC(=O)NC(c1cccs1)c1cc([N+](=O)[O-])c2cccnc2c1O (stereo not drawn) | . | ? | 15 | 147% | -1 | 8% | i
O=C(NN1C(=O)/C(=C/c2ccc(O)c(O)c2)SC1=S)c1ccccc1 | ? | -24% | -9 | 10µM* | -3 | 24% | i
O=C(/C=C/c1ccccc1)N/C(=C/c1ccccc1)C(=O)N1CCCCC1 | 1% | 9% | -23 | 40% | -5 | 8% | .
SMILES | SARS PLpro yeast-1 | Pf growth 48h | Shiga inhibitor | Pf growth 96h | CHX counter | NS1 inh | SARS PLpro yeast-2
CCOc1ccc(CCNC(=O)c2ccc(CS(=O)Cc3ccc(Cl)cc3)o2)cc1 (stereo not drawn) | ? | 3% | 16 | ? | 5 | 9% | i
CC(C)C(=O)NC(c1ccccc1)c1cc([N+](=O)[O-])c2cccnc2c1O (stereo not drawn) | ? | -8% | -14 | 0.37µM* | 1 | 4% | i
O=C(COC(=O)CNC(=O)c1sc2ccccc2c1Cl)Nc1c(Cl)cc(Cl)cc1Cl | 8% | -13% | -12 | -10% | -5 | 16% | .
CC(C)C(=O)Nc1cccc(C(=O)Nc2cc([N+](=O)[O-])ccc2F)c1 | -1% | 11%[5.75 µM] | -7 | -24% | -4 | . | .
CCc1nc2sc3ccccc3c(=O)c2c(=O)n1CCOC | 4% | 4% | -9 | 0% | -2 | -5% | .
Cc1ccc(-c2nc3ccccn3c2NC(=O)c2ccco2)cc1 | ? | -8% | 9 | ? | -3 | -7% | i
O=C(CSc1nc2[nH]ncc2c(=O)n1-c1ccccc1)c1ccc2c(c1)OCCO2 | 0% | ? | -6 | . | -1 | -19% | .
O=C(CCn1c(=O)oc2ccccc21)NC1=NCCS1 | ? | 4% | -2 | ? | -2 | 2% | i
COc1ccccc1/C=C1\SC(=S)N(CCC(=O)NC2=NCCS2)C1=O | 4µM* | 7% | -9 | -5% | -5 | 8% | i
O=C(NCc1ccc(Cl)cc1)C(=O)NCC1OCCN1C(=O)c1ccc(Cl)cc1 (stereo not drawn) | -3% | -23% | 26 | -25% | -6 | . | .
O=C(N/N=C/c1ccc(OC(F)F)cc1)c1cccc(S(=O)(=O)N2CCOCC2)c1 | -1% | -40%[5.75 µM] | -6 | 9% | 9 | . | .
Cc1cncc(C(=O)O)[n+]1[O-] | . | -7% | . | 5% | . | . | .
CCCCN(CCCC)CCn1cnc2c([nH]c3ccc(OC)cc32)c1=O | -8% | ? | -3 | ? | -1 | -16% | .
CCOc1cc(CNCCSc2nnnn2C)cc(Br)c1OCc1ccc(F)cc1 | ? | ? | -12 | 10µM* | -4 | -3% | i
COc1cc(/C=N/NC(=O)c2cnccn2)ccc1O | 3.5µM* | 14% | -9 | ? | 9 | 9% | i
O=C(CSc1oc(-c2ccc(F)cc2)nc1S(=O)(=O)c1ccc(F)cc1)NCC1CCCO1 (stereo not drawn) | ? | -3% | -5 | . | 4 | 4% | i
COC(=O)c1c(NS(=O)(=O)c2ccc(C)cc2)sc2c1CCC(C)C2 (stereo not drawn) | ? | -13% | -4 | -16% | -3 | -3% | +

Screens deposited in PubChem by National Center for Advancing Translational Sciences (NCATS).
